Results: PubChem BioAssay
Active and inactive are the calls of the source.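 Rule for the calls, unless noted: active = inhibition at or above 50% at 10 µM; inactive = inhibition below 50%.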

How the values were obtained:
[1] = inhibitors of TNFa-induced NFkB p65 translocation, primary screen, imaging, HUVEC, MLSMR starter and 10KST1 sets (AID 438;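 active = inhibition above 20% together with a positive visual image hit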;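 note: compound added about 3h40 before a 20 min TNFalpha stimulation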;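 for inhibition: signal is the nuclear over cytoplasmic p65 intensity ratio per well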); settings: HUVEC TNFa-induced p65 nuclear translocation; cell count: measured here: nuclei count (cytotoxicity indicator), at 2.08 µM; inhibition: at 2 µM, stronger effect = higher value, 0% TNFa-plus-vehicle, 100% no-TNFa wells
[2] = inhibitors of mutant huntingtin aggregation, primary screen, imaging, exon1htt(103Q)mCFP cells, high-content imaging (AID 483;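 active = visual image review flags a hit and inhibition of aggregation exceeds 20%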;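 note: compound exposure lasted 3 days before fixation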;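 for nuclei count: percent of the per-plate median nuclei count of sample wells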); settings: exon1htt(103Q)mCFP cell line, aggregate imaging, at 2 µM; inhibition of aggregation: stronger effect = higher value; nuclei count: measured here: cell count, toxicity
[3] = inhibitors of E-selectin induction by TNFa, primary screen, imaging, HUVEC, immunofluorescence, MLSMR starter and 10KST1 sets (AID 487;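 active = visually confirmed hit in the image check and inhibition above 20%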;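 for inhibition: signal is fraction of cell area covered by stained E-selectin grains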;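 for nuclei count: 100% = median nuclei count of all wells on the same plate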); settings: HUVEC TNFalpha-induced E-selectin immunofluorescence imaging, at 2 µM; inhibition: stronger effect = higher value; nuclei count: measured here: cell number, toxicity
[4] = target: Voltage-gated potassium channel subunit beta-2 (Rattus norvegicus) (UniProt P62483); assay: KvBeta enzyme negative modulators, primary screen, biochemical, NADPH fluorescence (AID 622;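 active = fluorescence slope higher than the sample average by over 3 SD, cut at about -0.22 in these data, passing the limit was not always enough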;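 note: slope of raw intensity against log time taken from 70 to 1610 s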); settings: recombinant KvBeta, 4-cyanobenzaldehyde reduction, at 10 µM, stronger effect = higher value
Voltage-gated potassium channel subunit beta-2 (Rattus norvegicus), sequence (P62483 whole entry, looked up): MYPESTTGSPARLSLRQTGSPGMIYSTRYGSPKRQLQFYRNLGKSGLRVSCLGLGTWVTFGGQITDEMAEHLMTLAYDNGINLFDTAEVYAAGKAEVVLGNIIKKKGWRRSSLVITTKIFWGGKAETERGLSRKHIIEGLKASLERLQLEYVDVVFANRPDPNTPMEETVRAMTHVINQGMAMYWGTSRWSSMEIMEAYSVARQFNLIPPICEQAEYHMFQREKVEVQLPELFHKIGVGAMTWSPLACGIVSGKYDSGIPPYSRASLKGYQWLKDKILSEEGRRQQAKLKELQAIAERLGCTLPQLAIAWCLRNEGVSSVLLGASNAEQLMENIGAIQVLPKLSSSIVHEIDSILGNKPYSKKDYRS

[5] = target: Voltage-gated potassium channel subunit beta-2 (Rattus norvegicus) (UniProt P62483); assay: KvBeta positive modulators, primary screen, biochemical, NADPH fluorescence (AID 623;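 active = NADPH fluorescence slope more negative than the mean of all samples by about 3 SD, 99.7% confidence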;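 note: fluorescence intensity change per second fitted from 20 to 320 s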); settings: Recombinant KvBeta, NADPH fluorescence decrease slope, 10 min; at 10 µM; stronger effect = lower value
[6] = target: Alpha-2C adrenergic receptor (Homo sapiens) (UniProt P18825); assay: modulators of alpha2C/GIRK thallium flux, primary screen, cell-based, HEK293 alpha2C/GIRK1/2 (AID 624;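 active = fluorescence slope after compound addition differing from the mean of all screened samples at 99.7% confidence, in either direction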;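 note: slope of fluorescence ratio to pre-addition baseline per second over 15 to 24 s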); settings: thallium flux BTC fluorescence, at 10 µM, actives lie on both sides
Alpha-2C adrenergic receptor (Homo sapiens), sequence (P18825 whole entry, looked up): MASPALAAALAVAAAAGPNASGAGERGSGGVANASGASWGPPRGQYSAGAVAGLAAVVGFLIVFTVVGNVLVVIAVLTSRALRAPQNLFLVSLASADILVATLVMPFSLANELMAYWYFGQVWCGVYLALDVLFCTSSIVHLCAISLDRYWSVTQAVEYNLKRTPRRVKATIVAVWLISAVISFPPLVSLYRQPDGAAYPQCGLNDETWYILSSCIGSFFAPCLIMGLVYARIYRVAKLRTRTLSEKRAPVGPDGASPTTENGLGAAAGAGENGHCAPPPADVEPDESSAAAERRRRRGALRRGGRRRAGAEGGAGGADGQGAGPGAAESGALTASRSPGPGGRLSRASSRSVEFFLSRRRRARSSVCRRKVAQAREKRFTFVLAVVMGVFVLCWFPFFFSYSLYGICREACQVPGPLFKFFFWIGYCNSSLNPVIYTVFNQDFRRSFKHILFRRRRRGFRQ

[7] = inhibitors of Sendai virus-induced IRF3 signaling, primary screen, TLR/RLR signaling modifier project, cell-based, Sendai virus stimulus, luciferase, 10K MLSCN set (AID 602276); settings: HEK293 RL24 IRF3 luciferase reporter, at 10 µM, stronger effect = higher value;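 note: firefly luciferase from ISG56 promoter only with Renilla not read in this screen; 0% = Sendai virus plus DMSO and 100% = medium plus DMSO without virus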
[8] = inhibitors of poly I:C-induced TLR3 signaling, primary screen, cell-based, poly I:C stimulus, luciferase, 10K MLSCN set (AID 602277;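 active = inhibition of the reporter signal at or above 50%; inactive = inhibition below 50%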); settings: HEK293-TLR3 RL24 IRF3 luciferase reporter, at 10 µM, stronger effect = higher value

Structure (SMILES): C#CCN1C(=O)C(O)(CC(=O)c2cc(OC)ccc2OC)c2ccccc21 (stereo not given)
- cell count [1]: 841
- inhibition [1]: -2.9% (inactive)
- inhibition of aggregation [2]: 1.3% (inactive)
- nuclei count [2]: 97.5%
- inhibition [3]: -183% (inactive)
- nuclei count [3]: 124%
- fluorescence slope [4]: -0.411 (inactive)
- NADPH fluorescence slope [5]: -3.9e-05 (inactive)
- slope [6]: 0.00497 (inactive)
- inhibition [7]: 17.5% (inactive)
- inhibition [8]: 20% (inactive)

Structure (SMILES): COc1cccc(-n2c(SCC(=O)N3CCCC3)nc3c([nH]c4ccccc43)c2=O)c1
- cell count [1]: 493
- inhibition [1]: -5.9% (inactive)
- inhibition of aggregation [2]: 0.6% (inactive)
- nuclei count [2]: 75.6%
- inhibition [3]: 5.4% (inactive)
- nuclei count [3]: 91.8%
- fluorescence slope [4]: -0.544 (inactive)
- NADPH fluorescence slope [5]: -1.5e-05 (inactive)
- slope [6]: 0.00652 (inactive)
- inhibition [7]: -9.13% (inactive)
- inhibition [8]: 55.5% (active)

Structure (SMILES): O=c1[nH]c(CN2CCN(Cc3ccccc3)CC2)nc2sc3c(c12)CCC3
- cell count [1]: 406
- inhibition [1]: -0.4% (inactive)
- inhibition of aggregation [2]: -0.1% (inactive)
- nuclei count [2]: 109%
- inhibition [3]: -73% (inactive)
- nuclei count [3]: 99.5%
- fluorescence slope [4]: -0.596 (inactive)
- NADPH fluorescence slope [5]: -3e-05 (inactive)
- slope [6]: 0.00576 (inactive)
- inhibition [7]: 3.63% (inactive)
- inhibition [8]: 17.7% (inactive)

Structure (SMILES): CCCCN(CC)CCCNC(=O)CS(=O)(=O)Cc1nc(-c2cccc(OC)c2)oc1C
- cell count [1]: 670
- inhibition [1]: -15.1% (inactive)
- inhibition of aggregation [2]: -1% (inactive)
- nuclei count [2]: 100%
- inhibition [3]: -24.9% (inactive)
- nuclei count [3]: 99.7%
- fluorescence slope [4]: -0.354 (inactive)
- NADPH fluorescence slope [5]: 4e-05 (inactive)
- slope [6]: 0.00399 (inactive)
- inhibition [7]: 2.85% (inactive)
- inhibition [8]: 17.9% (inactive)

Structure (SMILES): CN1CCCN(CC(O)COCc2cccs2)CC1 (stereo not given)
- cell count [1]: 489
- inhibition [1]: -6.7% (inactive)
- inhibition of aggregation [2]: -19.8% (inactive)
- nuclei count [2]: 108%
- inhibition [3]: -66% (inactive)
- nuclei count [3]: 153%
- fluorescence slope [4]: -0.489 (inactive)
- NADPH fluorescence slope [5]: -3.2e-05 (inactive)
- slope [6]: 0.00614 (inactive)
- inhibition [7]: -7.31% (inactive)
- inhibition [8]: 24.2% (inactive)

Structure (SMILES): COc1ccc(S(=O)(=O)N(C)C2CCN(C)CC2)cc1
- cell count [1]: 843
- inhibition [1]: -2.3% (inactive)
- inhibition of aggregation [2]: -6.3% (inactive)
- nuclei count [2]: 128%
- inhibition [3]: -73.5% (inactive)
- nuclei count [3]: 114%
- fluorescence slope [4]: -0.548 (inactive)
- NADPH fluorescence slope [5]: -5.5e-05 (inactive)
- slope [6]: 0.00699 (inactive)
- inhibition [7]: 7.34% (inactive)
- inhibition [8]: 43.8% (inactive)

Structure (SMILES): COc1ccc(C(C(C(=O)c2ccco2)N2CCOCC2)N2CCOCC2)cc1 (stereo not given)
- cell count [1]: 534
- inhibition [1]: 5.4% (inactive)
- inhibition of aggregation [2]: 2.2% (inactive)
- nuclei count [2]: 87.8%
- inhibition [3]: 57.2% (inactive)
- nuclei count [3]: 91.5%
- fluorescence slope [4]: -0.401 (inactive)
- NADPH fluorescence slope [5]: 1.7e-05 (inactive)
- slope [6]: 0.0056 (inactive)
- inhibition [7]: 2.32% (inactive)
- inhibition [8]: -5.02% (inactive)

Structure (SMILES): CN1/C(=C\C(=O)Nc2cccnc2)c2ccccc2CC1(C)C
- cell count [1]: 360
- inhibition [1]: -5% (inactive)
- inhibition of aggregation [2]: -8.4% (inactive)
- nuclei count [2]: 91.1%
- inhibition [3]: -31.3% (inactive)
- nuclei count [3]: 117%
- fluorescence slope [4]: -0.401 (inactive)
- NADPH fluorescence slope [5]: -4.2e-05 (inactive)
- slope [6]: 0.00677 (inactive)
- inhibition [7]: 18.7% (inactive)
- inhibition [8]: 19.4% (inactive)

Structure (SMILES): Cc1ccc(N2CCN(C(=S)c3ccc(N(C)C)cc3)CC2)cc1
- cell count [1]: 411
- inhibition [1]: -38.4% (inactive)
- inhibition of aggregation [2]: -2.2% (inactive)
- nuclei count [2]: 85.8%
- inhibition [3]: -90.7% (inactive)
- nuclei count [3]: 98.3%
- fluorescence slope [4]: -0.595 (inactive)
- NADPH fluorescence slope [5]: -2.7e-05 (inactive)
- slope [6]: 0.00418 (inactive)
- inhibition [7]: -12.6% (inactive)
- inhibition [8]: -63.7% (inactive)

Structure (SMILES): COCCSc1nnc(NC(=O)Cc2ccccc2OC)s1
- cell count [1]: 660
- inhibition [1]: -15.1% (inactive)
- inhibition of aggregation [2]: 5.4% (inactive)
- nuclei count [2]: 94.2%
- inhibition [3]: -30.7% (inactive)
- nuclei count [3]: 103%
- fluorescence slope [4]: -0.411 (inactive)
- NADPH fluorescence slope [5]: -5.1e-05 (inactive)
- slope [6]: 0.00483 (inactive)
- inhibition [7]: 16.6% (inactive)
- inhibition [8]: 25.8% (inactive)

Structure (SMILES): CCOC(=O)c1ccc(NS(=O)(=O)c2ccc3c(c2)CCCN3C(C)=O)cc1
- cell count [1]: 684
- inhibition [1]: 0.7% (inactive)
- inhibition of aggregation [2]: 9.2% (inactive)
- nuclei count [2]: 99%
- inhibition [3]: -93.7% (inactive)
- nuclei count [3]: 125%
- fluorescence slope [4]: -0.543 (inactive)
- NADPH fluorescence slope [5]: 8.9e-06 (inactive)
- slope [6]: 0.00506 (inactive)
- inhibition [7]: 1.89% (inactive)
- inhibition [8]: 6.65% (inactive)

Structure (SMILES): O=C(Nc1ccc(Br)c2cccnc12)c1ccc(Cn2cc(Cl)cn2)o1
- cell count [1]: 357
- inhibition [1]: 9.8% (inactive)
- inhibition of aggregation [2]: 10.4% (inactive)
- nuclei count [2]: 94.8%
- inhibition [3]: -76.7% (inactive)
- nuclei count [3]: 99.5%
- fluorescence slope [4]: -0.519 (inactive)
- NADPH fluorescence slope [5]: -3.6e-05 (inactive)
- slope [6]: 0.00614 (inactive)
- inhibition [7]: -9.8% (inactive)
- inhibition [8]: -11% (inactive)

Structure (SMILES): CC1Cc2nc(SCC(=O)Nc3ccc(F)cc3F)n(C)c(=O)c2S1 (stereo not given)
- cell count [1]: 366
- inhibition [1]: -0.6% (inactive)
- inhibition of aggregation [2]: -7.8% (inactive)
- nuclei count [2]: 104%
- inhibition [3]: 0.8% (inactive)
- nuclei count [3]: 113%
- fluorescence slope [4]: -0.587 (inactive)
- NADPH fluorescence slope [5]: -3.7e-05 (inactive)
- slope [6]: 0.00486 (inactive)
- inhibition [7]: 15.3% (inactive)
- inhibition [8]: 11.8% (inactive)

Structure (SMILES): CCOC(=O)C1CCN(S(=O)(=O)c2cccc(-c3csc(C)n3)c2)CC1
- cell count [1]: 234
- inhibition [1]: 4.4% (inactive)
- inhibition of aggregation [2]: 8.1% (inactive)
- nuclei count [2]: 97.1%
- inhibition [3]: 32.4% (inactive)
- nuclei count [3]: 89%
- fluorescence slope [4]: -0.433 (inactive)
- NADPH fluorescence slope [5]: -0.000124 (inactive)
- slope [6]: 0.0037 (inactive)
- inhibition [7]: 14.1% (inactive)
- inhibition [8]: 2.04% (inactive)

Structure (SMILES): Cc1c(C(=O)NCc2ccccc2)oc2c1C(=O)CCC2
- cell count [1]: 530
- inhibition [1]: -18.8% (inactive)
- inhibition of aggregation [2]: -28.3% (inactive)
- nuclei count [2]: 101%
- inhibition [3]: -70% (inactive)
- nuclei count [3]: 121%
- fluorescence slope [4]: -0.372 (inactive)
- NADPH fluorescence slope [5]: -6.4e-05 (inactive)
- slope [6]: 0.00395 (inactive)
- inhibition [7]: -4.65% (inactive)
- inhibition [8]: -7.05% (inactive)

Structure (SMILES): COc1ccc(/C=N/n2cc(-c3ccc(OC)cc3)nc2N)cc1
- cell count [1]: 351
- inhibition [1]: 10.9% (inactive)
- inhibition of aggregation [2]: 2.2% (inactive)
- nuclei count [2]: 107%
- inhibition [3]: 6.3% (inactive)
- nuclei count [3]: 117%
- fluorescence slope [4]: -0.246 (inactive)
- NADPH fluorescence slope [5]: 1.1e-05 (inactive)
- slope [6]: 0.00586 (inactive)
- inhibition [7]: 8.24% (inactive)
- inhibition [8]: 2.92% (inactive)

Structure (SMILES): CCS(=O)(=O)N1CCCC(C(=O)NCc2ccccc2Cl)C1 (stereo not given)
- cell count [1]: 257
- inhibition [1]: -1.9% (inactive)
- inhibition of aggregation [2]: -1.1% (inactive)
- nuclei count [2]: 107%
- inhibition [3]: -15.6% (inactive)
- nuclei count [3]: 112%
- fluorescence slope [4]: -0.608 (inactive)
- NADPH fluorescence slope [5]: -1.9e-05 (inactive)
- slope [6]: 0.00474 (inactive)
- inhibition [7]: 3.16% (inactive)
- inhibition [8]: -6.49% (inactive)

Structure (SMILES): O=C(Nc1ccc2c(c1)OCCO2)c1ccco1
- cell count [1]: 337
- inhibition [1]: -3.5% (inactive)
- inhibition of aggregation [2]: -13.9% (inactive)
- nuclei count [2]: 118%
- inhibition [3]: 6.1% (inactive)
- nuclei count [3]: 102%
- fluorescence slope [4]: -0.488 (inactive)
- NADPH fluorescence slope [5]: -3.7e-05 (inactive)
- slope [6]: 0.00709 (inactive)
- inhibition [7]: -48.4% (inactive)
- inhibition [8]: -81.4% (inactive)

Structure (SMILES): O=C(Nc1cnn(Cc2ccc(Cl)cc2Cl)c1)c1noc2c1CCCC2
- cell count [1]: 510
- inhibition [1]: -7.6% (inactive)
- inhibition of aggregation [2]: 33.3% (active)
- nuclei count [2]: 57.6%
- inhibition [3]: -22.8% (inactive)
- nuclei count [3]: 99.5%
- fluorescence slope [4]: -0.569 (inactive)
- NADPH fluorescence slope [5]: -2.6e-05 (inactive)
- slope [6]: 0.00522 (inactive)
- inhibition [7]: -3.18% (inactive)
- inhibition [8]: -25.5% (inactive)

Structure (SMILES): C=CCSC1=C(C#N)C(c2ccccc2Cl)CC(=O)N1 (stereo not given)
- cell count [1]: 407
- inhibition [1]: -6.5% (inactive)
- inhibition of aggregation [2]: 28.2% (inactive)
- nuclei count [2]: 74.3%
- inhibition [3]: -59% (inactive)
- nuclei count [3]: 171%
- fluorescence slope [4]: -0.561 (inactive)
- NADPH fluorescence slope [5]: 5.8e-06 (inactive)
- slope [6]: 0.0048 (inactive)
- inhibition [7]: 25.7% (inactive)
- inhibition [8]: 14.1% (inactive)
